Hit rate of the full screen: of about 310,000 compounds, about 3,600 (1.2%) were called active.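 How the source made its calls: active means ratio plate-corrected score three or more library SD toward inhibition, starting fluorescence score within five deviations; inactive means the rest.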 Many of the other results were omitted from the sample, so actives are more common in it than they were.
Each compound was assayed against Anoctamin-1 (Mus musculus) (UniProt Q8BHY3) (assay: blockers of mouse ANO1 Ca-activated Cl channel – cell-based, HTS, primary screen (AID 588511;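 on normalized B-score (activity score, 25-100; higher = stronger inhibition): score derived from kinetic fluorescence span divided by baseline fluorescence per well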)). Settings: HEK293 TMEM16A/YFP iodide influx fluorescence, ionomycin; at 10 µM.
Anoctamin-1 (Mus musculus), sequence (Q8BHY3 whole entry, looked up): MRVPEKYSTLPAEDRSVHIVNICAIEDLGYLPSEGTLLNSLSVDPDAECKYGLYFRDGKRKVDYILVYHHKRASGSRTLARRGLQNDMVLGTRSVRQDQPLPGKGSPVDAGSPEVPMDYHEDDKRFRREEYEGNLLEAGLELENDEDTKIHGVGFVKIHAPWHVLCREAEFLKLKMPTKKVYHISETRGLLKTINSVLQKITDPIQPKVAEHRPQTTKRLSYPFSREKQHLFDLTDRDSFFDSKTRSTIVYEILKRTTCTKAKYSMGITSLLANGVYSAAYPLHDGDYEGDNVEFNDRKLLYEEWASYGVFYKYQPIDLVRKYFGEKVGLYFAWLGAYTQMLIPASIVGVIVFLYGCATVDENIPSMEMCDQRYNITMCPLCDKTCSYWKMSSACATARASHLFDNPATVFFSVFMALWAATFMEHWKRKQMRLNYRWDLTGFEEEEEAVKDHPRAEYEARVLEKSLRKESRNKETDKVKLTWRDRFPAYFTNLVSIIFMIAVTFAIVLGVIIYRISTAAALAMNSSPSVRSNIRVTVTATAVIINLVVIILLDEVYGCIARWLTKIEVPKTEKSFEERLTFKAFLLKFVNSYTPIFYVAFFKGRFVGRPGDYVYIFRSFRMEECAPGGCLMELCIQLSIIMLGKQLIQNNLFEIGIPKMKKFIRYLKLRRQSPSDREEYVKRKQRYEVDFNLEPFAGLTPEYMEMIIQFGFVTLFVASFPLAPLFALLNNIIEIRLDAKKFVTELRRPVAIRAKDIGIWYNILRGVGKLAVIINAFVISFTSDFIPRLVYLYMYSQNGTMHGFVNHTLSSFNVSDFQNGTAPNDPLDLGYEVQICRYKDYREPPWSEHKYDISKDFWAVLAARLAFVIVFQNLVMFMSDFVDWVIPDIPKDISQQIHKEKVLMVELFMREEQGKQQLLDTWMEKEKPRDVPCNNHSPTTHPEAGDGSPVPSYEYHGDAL
With `CCNC(=O)NNC(=O)C1CC(c2cccs2)=NO1` (stereo not given) the normalized B-score (activity score, 25-100; higher = stronger inhibition) was “inactive”.
With `CCSc1nnc(-c2cc3c(s2)-c2ccccc2CC3)o1` the normalized B-score (activity score, 25-100; higher = stronger inhibition) was “inactive”.
With `CCOc1ccc(S(=O)(=O)N2CCN(C(=S)NCC3CCCO3)CC2)cc1` (stereo not given) the normalized B-score (activity score, 25-100; higher = stronger inhibition) was “inactive”.
With `CCOC(=O)N1CCN(C(=O)c2ccc3c(c2)N(Cc2ccc(C)cc2)CCS3)CC1` the normalized B-score (activity score, 25-100; higher = stronger inhibition) was 25 (active).
In the case of `COc1ccc(-c2nn(C)c(=O)c3ccccc23)cc1NC(=O)COc1ccccc1`, the normalized B-score (activity score, 25-100; higher = stronger inhibition) is reported as “inactive”.
`CCC(C(=O)NCc1cccnc1)n1nc(C)c2sc3ccccc3c2c1=O` (stereo not given) was tested, and the normalized B-score (activity score, 25-100; higher = stronger inhibition) was “inactive”.
`Cc1ccc(OCc2nc(C#N)c(N3CCCC3)o2)cc1` was tested, and the normalized B-score (activity score, 25-100; higher = stronger inhibition) was “inactive”.
`O=C(NC1CCC(O)CC1)c1ccccc1OCc1ccc(F)cc1` (stereo not given) was tested, and the normalized B-score (activity score, 25-100; higher = stronger inhibition) was “inactive”.
With `C=CCC(CC=C)(C(N)=O)c1ccccc1` the normalized B-score (activity score, 25-100; higher = stronger inhibition) was “inactive”.
In the case of `CCc1ccc[n+](-c2nc([O-])sc2C=O)c1`, the normalized B-score (activity score, 25-100; higher = stronger inhibition) is reported as “inactive”.
With `CSc1nnc2c(n1)OC(c1ccsc1)N(C(C)=O)c1ccccc1-2` (stereo not given) the normalized B-score (activity score, 25-100; higher = stronger inhibition) was 100 (active).
In the case of `Cc1ccc(N2CC(C(=O)Nc3ccc(S(=O)(=O)N4CCCC4)cc3)CC2=O)cc1C` (stereo not given), the normalized B-score (activity score, 25-100; higher = stronger inhibition) is reported as “inactive”.
In the case of `CCNC(=O)CC1C(=O)N(c2ccc(F)cc2)C(=O)N1CCc1sccc1C` (stereo not given), the normalized B-score (activity score, 25-100; higher = stronger inhibition) is reported as “inactive”.
With `COC(=O)c1ccccc1NS(=O)(=O)c1ccc2[nH]c(=O)[nH]c2c1` the normalized B-score (activity score, 25-100; higher = stronger inhibition) was “inactive”.
In the case of `Cc1[nH]n(-c2cccc(Cl)c2)c(=O)c1/C=N/n1c(C)nc2ccccc2c1=O`, the normalized B-score (activity score, 25-100; higher = stronger inhibition) is reported as “inactive”.
`O=C(Nc1ccccc1)c1ccccc1NC(=O)C(F)(F)F` was tested, and the normalized B-score (activity score, 25-100; higher = stronger inhibition) was 100 (active).
With `CCN(Cc1ccccc1)C(=O)CN1C(=S)NC(C)(C)CC1C` (stereo not given) the normalized B-score (activity score, 25-100; higher = stronger inhibition) was “inactive”.
With `Cc1ccc(F)cc1NC(=O)Cc1nn(C)c(=O)c2ccccc12` the normalized B-score (activity score, 25-100; higher = stronger inhibition) was 100 (active).
In the case of `Cc1cc(=O)oc2c1c(C)nn2-c1ccc(Cl)cc1`, the normalized B-score (activity score, 25-100; higher = stronger inhibition) is reported as “inactive”.
`O=C(CCCN1CCc2[nH]c3ccc(F)cc3c2C1)c1ccc(F)cc1` was tested, and the normalized B-score (activity score, 25-100; higher = stronger inhibition) was “inactive”.
`O=C(Cc1c(F)cccc1Cl)Nc1ncc([N+](=O)[O-])s1` was tested, and the normalized B-score (activity score, 25-100; higher = stronger inhibition) was 100 (active).
With `CN(c1cccc(NC(=O)c2ccc(CN3CCc4ccccc4C3)cc2)c1)S(C)(=O)=O` the normalized B-score (activity score, 25-100; higher = stronger inhibition) was 25 (active).
With `CC1CC(C)(C)n2c(O)c(N=NC(N)=S)c3cccc1c32` (stereo not given) the normalized B-score (activity score, 25-100; higher = stronger inhibition) was “inactive”.
For `COc1cc(NC(=O)c2ccc(-c3csc(C)n3)cc2)c(OC)cc1Cl`, the normalized B-score (activity score, 25-100; higher = stronger inhibition) was “inactive”.
With `CCCc1cc(-c2nc(-c3ccc(C)cc3)cs2)ccn1` the normalized B-score (activity score, 25-100; higher = stronger inhibition) was “inactive”.
In the case of `CCOC(=O)C1CCN(c2ncnc3c2c(-c2ccccc2)cn3-c2ccc(C)cc2)CC1`, the normalized B-score (activity score, 25-100; higher = stronger inhibition) is reported as “inactive”.
For `COc1cccc(CNCCc2c[nH]c3ccccc23)c1OCc1ccccc1F`, the normalized B-score (activity score, 25-100; higher = stronger inhibition) was 100 (active).
In the case of `COc1ccc(NS(=O)(=O)c2ccc(C)c(C(=O)NNC(=O)c3csc(N4CCOCC4)n3)c2)cc1`, the normalized B-score (activity score, 25-100; higher = stronger inhibition) is reported as “inactive”.
`O=C(CSc1nnc(-c2cccnc2)n1Cc1ccco1)c1ccc(Cl)c(Cl)c1` was tested, and the normalized B-score (activity score, 25-100; higher = stronger inhibition) was “inactive”.
`O=C(Nc1cccc(-c2cscn2)c1)C1CCN(Cc2ccsc2)CC1` was tested, and the normalized B-score (activity score, 25-100; higher = stronger inhibition) was “inactive”.
In the case of `Cc1occc(=O)c1OCc1ccc(F)cc1`, the normalized B-score (activity score, 25-100; higher = stronger inhibition) is reported as “inactive”.
For `O=C(Nc1ccccc1)Nc1nnc(COc2ccccc2F)s1`, the normalized B-score (activity score, 25-100; higher = stronger inhibition) was “inactive”.
With `CC(C)NC(=O)/C(C#N)=C\c1ccc(N(C)C)c(Br)c1` the normalized B-score (activity score, 25-100; higher = stronger inhibition) was “inactive”.
`CCOc1cc(/C=N/NC(=O)c2cccc(S(=O)(=O)N3CCOCC3)c2)ccc1OCC(=O)N(C)C` was tested, and the normalized B-score (activity score, 25-100; higher = stronger inhibition) was “inactive”.
With `O=C(CN1C(=O)/C(=C/c2ccccc2F)Sc2ccccc21)NCc1cccnc1` the normalized B-score (activity score, 25-100; higher = stronger inhibition) was 100 (active).
`CC(C)OCCCNC(=O)c1cc(Sc2ccc(F)cc2)nc2ccccc12` was tested, and the normalized B-score (activity score, 25-100; higher = stronger inhibition) was “inactive”.
With `CCN1CCCC1CNC(=O)Cn1cnc2ccc(S(=O)(=O)N3CCC(C)CC3)cc2c1=O` (stereo not given) the normalized B-score (activity score, 25-100; higher = stronger inhibition) was 25 (active).
With `O=C(Nc1cccc(S(=O)(=O)Nc2ccc(Cl)cc2)c1)c1ccc2c(c1)OCCO2` the normalized B-score (activity score, 25-100; higher = stronger inhibition) was 25 (active).
`O=C(Nc1ccccc1)c1ccc2c(c1)OCCCO2` was tested, and the normalized B-score (activity score, 25-100; higher = stronger inhibition) was “inactive”.
`NS(=O)(=O)c1ccc(CCNC(=O)c2ccc(Cl)cc2[N+](=O)[O-])cc1` was tested, and the normalized B-score (activity score, 25-100; higher = stronger inhibition) was “inactive”.
With `CC(NC(=O)CN1CCN(Cc2ccc(Cl)cc2)C1=O)c1ccc2c(c1)OCCO2` (stereo not given) the normalized B-score (activity score, 25-100; higher = stronger inhibition) was “inactive”.
In the case of `COc1ccc(S(=O)(=O)NCCCc2ccccc2)cc1`, the normalized B-score (activity score, 25-100; higher = stronger inhibition) is reported as “inactive”.
For `CCCc1cc(=O)[nH]c(SCC(=O)c2c(N)n(CC(C)C)c(=O)n(C)c2=O)n1`, the normalized B-score (activity score, 25-100; higher = stronger inhibition) was “inactive”.
For `CO/N=C/CC(=O)c1ccc(OC)cc1`, the normalized B-score (activity score, 25-100; higher = stronger inhibition) was “inactive”.
For `CCC1(C)Cc2c(sc3[nH]c(=S)n(Cc4ccccc4)c(=O)c23)CO1` (stereo not given), the normalized B-score (activity score, 25-100; higher = stronger inhibition) was “inactive”.
`O=C(CSCc1ccc(Cl)cc1)N1CCCCC1` was tested, and the normalized B-score (activity score, 25-100; higher = stronger inhibition) was “inactive”.
`CC(=O)NCCc1nc2cc(NC(=O)c3ccccc3)ccc2n1C` was tested, and the normalized B-score (activity score, 25-100; higher = stronger inhibition) was “inactive”.
In the case of `CSc1nc2ccc(S(=O)(=O)N3CCc4ccccc43)cc2s1`, the normalized B-score (activity score, 25-100; higher = stronger inhibition) is reported as “inactive”.
With `CCCC(=O)Nc1ccccc1N1CCN(C(=O)c2ccccc2)CC1` the normalized B-score (activity score, 25-100; higher = stronger inhibition) was 25 (active).
With `O=C(c1ccc(CSc2ccccc2)cc1)N1CCCCCC1` the normalized B-score (activity score, 25-100; higher = stronger inhibition) was “inactive”.
`COc1ccc(CCNC(=O)CS(=O)(=O)Cc2nc(-c3ccc(C)cc3)oc2C)cc1OC` was tested, and the normalized B-score (activity score, 25-100; higher = stronger inhibition) was “inactive”.
With `Fc1ccccc1COc1cccc2cccnc12` the normalized B-score (activity score, 25-100; higher = stronger inhibition) was “inactive”.
With `Cc1cc(N=Nc2ccc3ccccc3c2)ccc1O` the normalized B-score (activity score, 25-100; higher = stronger inhibition) was “inactive”.
For `S=c1[nH]nc(NCCc2ccccc2)s1`, the normalized B-score (activity score, 25-100; higher = stronger inhibition) was “inactive”.
With `CCC(=O)Nc1ccc2nc(C)n(Cc3ccccc3Cl)c(=O)c2c1` the normalized B-score (activity score, 25-100; higher = stronger inhibition) was 100 (active).

— PubChem BioAssay AID588511 (Johns Hopkins Ion Channel Center, 2011)
